Screens as filed in PubChem.
Shown are actives, neighbours in structure and some others; about 0.5% of the full set was active somewhere.
E coli growth-1: E. coli growth inhibition; OD600 absorbance (concentration not given with the values); Escherichia coli growth, OD600, 23 h; active compounds read low; 330,000 tested, 0.21% active;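 active = OD600 absorbance below the run mean of sample wells minus 3.6 SD, in any replicate, cut at about 0.56 in these data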
E coli growth-2: counter-screen for AddAB inhibitors: E. coli growth inhibition. 330,000 tested, 0.27% active. inhibition, % at 11.9 µM. AID 449728. E. coli V3065 growth, OD600 absorbance, 18 h;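 active = inhibition above the campaign's mean inhibition across all tested compounds plus 3 SD, cut at about 9.9% in these data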;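 also: uninfected addAB+ strain grown without phage in ampicillin broth; 0% = DMSO wells and 100% = ciprofloxacin 0.95 µg/ml wells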
AddAB inh: less growth of phage-infected E. coli with AddAB. AID 435030. 330,000 tested, 0.29% active. inhibition, % at 11.9 µM. E. coli expressing H. pylori AddAB, absorbance growth; in the data active = inhibition above about 12%;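 also: 0% = vehicle wells of infected cells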
Tat transport: inhibitors of E. coli Tat protein transport; 340,000 tested, 0.036% active; E. coli MC4100 TorA-mCherry Tat export, fluorescence; inhibition, % at 10 µM; AID 488895;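 active = mean replicate inhibition at least 50% and at least half of replicates individually reaching 50%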;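 also: exported cargo escapes ClpAP degradation while cytoplasmic cargo is degraded and loses fluorescence; 0% = median of neutral control wells and 100% = median of NaSCN control wells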
phage Ecoli inh: E. coli growth loss with phage present. growth absorbance. inhibition, % at 11.9 µM. 360,000 tested, 0.26% active. AID 651602; in the data active = inhibition above about 11%
Active calls of the source: *; · = not tested or not shown.

SMILES	E coli growth-1	E coli growth-2	AddAB inh	Tat transport	phage Ecoli inh
CCN1C(=O)C2C(c3ccc(C)cc3)N3C(=O)N(c4cccc(Br)c4)C(=O)[C@@]3(C)C2C1=O (stereo partly specified)	0.648	·	·	·	·
C#CCOCCOCCOCCNc1nc(N2CCN(C(=O)C(CCCCN)n3cc(CN)nn3)CC2)nc(N2CCN(C(=O)C(CCCCN)n3cc(C(N)C(C)CC)nn3)CC2)n1 (stereo unspecified)	0.689	·	·	·	·
CNCC(CC1CCCCC1)NCC(CC(C)C)NCCc1cccc(C(F)(F)F)c1 (stereo unspecified)	0.0675*	·	·	·	·
CC(C)c1ccc2c(c1)C(N1CCNCC1)Cc1ccc(F)cc1S2 (stereo unspecified)	0.13*	1	1	·	4
Cc1ccc(S(=O)(=O)N(C)N=Cc2ccc(C(=O)O)cc2)cc1	0.676	·	·	·	·
CC(=O)NC(=Cc1cccnc1)C(=O)Nc1ccc(Cl)cc1	0.64	·	·	·	·
CC(C)C[C@@H]1CN=C(N)N1C[C@@H]1CCCN1C[C@@H](C(C)C)N1C[C@@H](Cc2ccccc2)N(CCc2ccc(Cl)c(Cl)c2)C1=N	0.07*	-1	1	8	3
CO/N=C(/C(=O)N[C@@H]1C(=O)N2C(C(=O)O)=CCS[C@H]12)c1cnc(N)s1	·	100.3*	100.0*	·	·
COc1ccc(C2C(C#N)=C(N=CN3CCN(C)CC3)OC3=C2C(=O)CC(C)(C)C3)cc1OC (stereo unspecified)	0.681	·	·	·	·
CCN1CC2C3C(=O)N(C)C(=O)C3[C@](Cc3ccccc3)(C1=O)N2C(=O)c1ccc(Br)cc1 (stereo partly specified)	0.67	·	·	·	·
NC(Cc1ccc([N+](=O)[O-])cc1)=NOC(=O)CC1CCCCC1	0.75	·	·	·	·
Cn1cc(C(=O)NN=Cc2cccs2)c2ccccc21	0.647	·	·	·	·
O=C(Nc1ccc(Cl)c(Cl)c1)Nc1ccon1	0.54*	1	-1	2	5
O=C(NN=Cc1ccc(Br)cc1)c1ccc(F)cc1	0.691	·	·	·	·
NCCOc1ccc(C23CC4CC(CC(C4)C2)C3)cc1	0.47*	0	-2	8	4
COC(=O)c1c(NC(=S)NN2CCN(C)CC2)sc2c1CCC(C)C2 (stereo unspecified)	0.48*	-5	-3	14	3
O=C(Nc1cccnc1)Nc1ccc(F)c(Cl)c1	0.54*	0	2	-9	7
COc1ccc(/C=C/C(O)=C(\C#N)c2nnc(N3CCOCC3)n2-c2ccccc2)cc1OC	0.43*	-1	1	-7	0
Cc1ccc(C(C[N+](=O)[O-])c2c(-c3ccccc3O)[nH][nH]c2=O)cc1 (stereo unspecified)	0.52*	0	8	-30	5
OC(CNCC1CCCO1)Cn1c2ccc(Cl)cc2c2cc(Cl)ccc21 (stereo unspecified)	0.55*	0	3	0	1
CCCCCCCCCCCCCCCC[N+](C)(C)CC	0.061*	-2	-2	13	2
O=C(C1=CC(c2ccccc2)CC(OCCCCO)O1)N1CCN(Cc2ccccc2)CC1 (stereo unspecified)	0.689	·	·	·	·
CN1CCN(C(c2cccs2)c2nnnn2Cc2ccc(F)cc2)CC1 (stereo unspecified)	0.45*	-2	1	1	1
CC(C)C[C@@H]1CN=C(N)N1C[C@@H]1CCCN1C[C@H](C)N1C[C@@H](Cc2ccccc2)N(CCc2ccc(Cl)c(Cl)c2)C1=N	·	0	1	18	·
Cc1cc(N=Nc2ccccc2C(=O)O)c(C)c(C)c1O	0.72	10.0*	7	-1	1
SMILES	E coli growth-1	E coli growth-2	AddAB inh	Tat transport	phage Ecoli inh
OC(CNCCC1C=Nc2ccccc21)Cn1c2ccc(Cl)cc2c2cc(Cl)ccc21 (stereo unspecified)	0.054*	0	3	-1	5
O=C(c1ccc(O)c(Br)c1)c1cc(Br)ccc1O	0.39*	·	·	-6	11
O=[N+]([O-])c1ccc(N=Nc2c(Cl)cc(O)cc2Cl)cc1	0.4*	0	0	-5	1
O=C(NC1=NCCS1)c1ccc(N2CCCC2=O)cc1	0.53*	0	1	-9	5
S=C(NCc1ccccc1)NCc1cccc(CNC(=S)NCc2ccccc2)c1	0.72	10*	10	-4	7
O=[N+]([O-])c1ccc(C=NNC(=S)Nc2ccccc2C(F)(F)F)o1	0.485*	·	·	·	·
Cc1cc(O)c(C(C)C)cc1N=Nc1ccccc1C(=O)O	0.66	-1	-2	3	-2
CCC(=NNC(=O)c1c(-c2ccccc2)noc1C)c1ccc(C)o1	0.665	·	·	·	·
Cc1cc(Cl)ccc1NC(=O)CCC(=O)NN=Cc1cccnc1	0.72	·	·	·	·
CCCCCCCCCn1c2c(c(=N)c3c1CCC3)CCC2	0.49*	10*	5	-11	·
